“And” between values parts separate entries of the source, which are not always exact repeats. Identical values can stand only once. The campaign covered roughly 5,500 compounds. About 2,000 (36%) were called active. Not shown: some 18% with an inconclusive outcome. No stated cut-off is given here; in the data, active means normalized growth mostly below about 0.91 (no sharp cut-off); inconclusive means no clear call, values can overlap the other calls; inactive means mostly above about 0.92. The list shows a part of the results.
Experiment: chemical genetic growth profiling, strain panel (AID 1159580);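 further: tested at 20 µM; growth read once vehicle control cultures reached saturation at 30 °C; 1 = growth at the plate median or of vehicle wells; lower values mean less growth of the strain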
Conditions: S. cerevisiae deletion strains, growth OD

Measured: normalized growth

COP(=O)(OC)OC=C(Cl)Cl
inactive: locus YAL013W, strain DEP1, active compounds read low 0.997 | locus YAL021C, strain ccr4, active compounds read low 0.988 | locus YAL026C, strain drs2, active compounds read low 0.993 | locus YAL030W, strain snc1, active compounds read low 1 | locus YBL061C, strain skt5, active compounds read low 0.984 | locus YBR009C, strain hhf1, active compounds read low 0.991 | locus YBR021W, strain FUR4, active compounds read low 1.05 | locus YBR023C, strain chs3, active compounds read low 0.995 | locus YBR171W, strain sec66, active compounds read low 1.01 | locus YBR229C, strain ROT2, active compounds read low 0.965 | locus YBR231C, strain swc5, active compounds read low 0.999 | locus YBR279W, strain paf1, active compounds read low 0.992 | locus YCL011C, strain gbp2, active compounds read low 0.994 | locus YCL016C, strain dcc1, active compounds read low 1.01 | locus YCL029C, strain bik1, active compounds read low 0.98 | locus YCL061C, strain MRC1, active compounds read low 0.991 | locus YCL069W, strain vba3, active compounds read low 1 | locus YCR088W, strain abp1, active compounds read low 1 | locus YDL005C, strain med2, active compounds read low 0.997 | locus YDL035C, strain GPR1, active compounds read low 0.977 | locus YDL040C, strain nat1, active compounds read low 0.989 | locus YDL074C, strain BRE1, active compounds read low 0.957 | locus YDL101C, strain DUN1, active compounds read low 0.964 | locus YDL134C, strain PPH21, active compounds read low 0.983 | locus YDL185W, strain tfp1, active compounds read low 0.947 | locus YDL192W, strain arf1, active compounds read low 0.983 | locus YDR001C, strain nth1, active compounds read low 0.998 | locus YDR069C, strain doa4, active compounds read low 0.975 | locus YDR101C, strain arx1, active compounds read low 0.986 | locus YDR137W, strain rgp1, active compounds read low 0.982 | locus YDR150W, strain NUM1, active compounds read low 0.985 | locus YDR159W, strain sac3, active compounds read low 0.965 | locus YDR162C, strain NBP2, active compounds read low 0.981 | locus YDR195W, strain ref2 0.933 | locus YDR297W, strain sur2, active compounds read low 0.99 | locus YDR318W, strain mcm21, active compounds read low 0.983 | locus YDR334W, strain swr1, active compounds read low 1.01 | locus YDR335W, strain msn5, active compounds read low 0.995 | locus YDR388W, active compounds read low 0.995 | locus YDR392W, strain spt3, active compounds read low 1 | locus YDR502C, strain sam2, active compounds read low 0.993 | locus YEL003W, strain gim4, active compounds read low 0.991 | locus YEL037C, strain rad23, active compounds read low 0.986 | locus YEL061C, strain CIN8 (second series), active compounds read low 0.984 | locus YEL061C, strain CIN8, active compounds read low 0.989 | locus YER015W, strain faa2, active compounds read low 0.982 | locus YER016W, strain bim1, active compounds read low 0.99 | locus YER110C, active compounds read low 0.969 | locus YER111C, strain swi4, active compounds read low 0.989 | locus YER155C, strain BEM2 (second series), active compounds read low 0.998 | locus YER155C, strain BEM2, active compounds read low 0.991 | locus YER167W, strain BCK2, active compounds read low 0.988 | locus YFR010W, strain ubp6, active compounds read low 0.994 | locus YGL078C, strain dbp3, active compounds read low 0.986 | locus YGL086W, strain mad1, active compounds read low 0.994 | locus YGL167C, strain pmr1, active compounds read low 0.994 | locus YGL173C, strain kem1, active compounds read low 0.986 | locus YGL227W, strain vid30, active compounds read low 0.991 | locus YGL240W, strain doc1, active compounds read low 0.978 | locus YGL248W, strain PDE1, active compounds read low 0.982 | locus YGL253W, strain hxk2, active compounds read low 0.998 | locus YGR078C, strain PAC10, active compounds read low 0.989 | locus YGR135W, strain pre9, active compounds read low 0.993 | locus YGR229C, strain SMI1, active compounds read low 1.01 | locus YGR252W, strain gcn5, active compounds read low 0.998 | locus YHR013C, strain ard1, active compounds read low 0.974 | locus YHR027C, strain rpn1, active compounds read low 1.01 | locus YHR030C, strain SLT2, active compounds read low 1.01 and 1.02 | locus YHR079C, strain IRE1 (second series), active compounds read low 0.982 | locus YHR079C, strain IRE1, active compounds read low 1.05 | locus YHR094C, strain hxt1, active compounds read low 0.993 | locus YHR129C, strain ARP1, active compounds read low 0.976 | locus YHR142W, strain chs7, active compounds read low 0.989 | locus YHR200W, strain rpn10, active compounds read low 0.989 | locus YIL066C, strain RNR3, active compounds read low 1 | locus YIL073C, strain SPO22, active compounds read low 1.06 | locus YIL125W, strain kgd1, active compounds read low 0.98 | locus YIR030C, strain dcg1, active compounds read low 0.988 | locus YJL092W, strain hpr5, active compounds read low 1 | locus YJL095W, strain BCK1 (second series), active compounds read low 0.996 | locus YJL095W, strain BCK1, active compounds read low 1.01 and 1.03 | locus YJL115W, strain asf1, active compounds read low 0.998 | locus YJL129C, strain trk1, active compounds read low 1.01 | locus YJL134W, strain LCB3, active compounds read low 1 | locus YJL154C, strain vps35, active compounds read low 0.997 | locus YJL164C, strain tpk1, active compounds read low 0.992 | locus YJL166W, strain qcr8, active compounds read low 0.992 | locus YJL168C, strain set2, active compounds read low 0.981 | locus YJL187C, strain SWE1 (second series), active compounds read low 0.976 | locus YJL187C, strain SWE1, active compounds read low 1 | locus YJR043C, strain POL32, active compounds read low 0.988 | locus YJR066W, strain TOR1, active compounds read low 0.981

Source: PubChem BioAssay AID1159580 (chemical genetic matrix, 2015)
